Screening results deposited in PubChem BioAssay by several laboratories.
Rows were chosen to be rich in hits. Some 1.7% of all compounds tested hit in one or more screens of this group.
CHT block: human CHT choline transport inhibition. Q9GZV3. CHT-expressing cells, membrane potential dye, choline response; hits give low values. B-score at 10 µM. actives 0.86% (n = 310,000). AID 488975;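 active = B-score over 3 SD under the library average, and starting fluorescence ratio not unusually high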;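 also: choline stimulus applied at its EC90 after an EC20 pre-addition; B-score computed on integrated fluorescence ratio after choline addition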
TAG inh: inhibitors of triacylglycerol accumulation. H9c2 cells, Nile Red lipid (TAG) fluorescence; cells loaded with 200 µM oleic acid. inhibition, % at 12.5 µM. actives 0.66% (n = 230,000);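 active = pattern-corrected inhibition of lipid staining of at least 50% with the nuclear-stain viability signal not falling by more than 50%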;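 also: 0% = DMSO wells and 100% = triacsin C control wells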
MIN6 prolif: MIN6 beta-cell proliferation induction; actives 0.29% (n = 330,000); proliferation, % at 10 µM; MIN6 cells proliferation, ATPlite luminescence, 48 h; cells starved in 0.2% serum; 100% = growth in 10% serum;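 active = compounds whose signal lies at least 3.5 SD above the mean of all wells on their plate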;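 also: 0% = DMSO-treated cells in low-serum medium and 100% = 10% serum control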
CHT allo act: allosteric activators of human choline transporter CHT | actives 0.49% (n = 310,000) | B-score at 10 µM | CHT-expressing cells, membrane potential dye, choline EC20; hits give high values; LV-AA mutant CHT in HEK293 cells | Q9GZV3 | AID 488977;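 active = initial fluorescence not abnormally high and integrated response B-score, plate-corrected, over 3 SD above library mean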
Active calls of the source: *; i = inactive; x = not tested or not shown; ! = repeats disagree.

SMILES	CHT block	TAG inh	MIN6 prolif	CHT allo act
CCCCCCN(C(=O)CCCN1C(=O)NC(c2ccc(-c3ccccc3)cc2)C(C(=O)OCc2ccccc2)=C1C)C(C)C(=O)NCCCC (centres undefined)	x	38	x	x
Cc1ccc(C)c(N2CCN(C(=O)C3CCCN(c4ncnc5c4nc4n5CCCCC4)C3)CC2)c1 (centres undefined)	-7.4*	x	-7	i
COc1ccc(Nc2cc(Nc3cc(OC)c(OC)c(OC)c3)ncn2)cc1	i	x	-2	i
CCOc1ccc(-c2csc3nc[nH]c(=O)c23)cc1	i	x	-2	i
CC[C@]1(C(=O)OC)[C@H]2C(=O)N(C)C(=O)[C@H]2[C@H]2CN=C(SC)N21	x	-7	x	x
CCC(=O)Nc1ccc(C(=O)Cn2ncc(Cl)c(Cl)c2=O)cc1	i	61*	-6	i
CCOC(=O)c1c(CSC(=N)N)n(-c2ccc(C)cc2)c2cc(Br)c(OC(C)=O)cc12	i	74*	-6	i
CCCn1nc(NS(=O)(=O)c2cccc3nonc23)c2cc3cc(C)ccc3nc21	i	x	-6	i
CCOC(=O)/C(C#N)=C/c1c(N2CCN(c3ccc(OC)cc3)CC2)nc2c(C)cccn2c1=O	i	x	2	i
COc1cccc(OC)c1C(=O)Nc1ccc(S(=O)(=O)Nc2cc(C)nc(C)n2)cc1	-5.3*	1	0	i
Cn1c(=O)c(C(=O)COC(=O)c2cc(-c3ccco3)nc3ccccc23)c(N)n(CC2CC2)c1=O	-5.5*	x	-9	i
O=C(NNC(=O)c1ccccc1C(=O)O)c1ccc(-c2ccccc2)cc1	-6.7*	x	-3	i
CSc1nc(SCC(N)=O)c2c3c(sc2n1)CN(C)CC3	i	-3	-2	6.3*
COc1ccc(NC(=O)CN(C)C(=O)c2cc(-c3ccc(Cl)cc3)nc3ccccc23)cc1	i	3	-6	i
CC(C)(C)c1ccc(C(=O)N2CCC(C(=O)NC3CCCCCC3)CC2)cc1	-5.1*	x	-1	i
CC(C)N1CCCC(C)(C(=O)Nc2nccc3ccccc23)C1 (centres undefined)	x	16	x	x
CCSc1nnc(NC(=O)C(CC)(C(F)(F)F)C(F)(F)F)s1	-5.2*	-16	-4	i
C=C(C)C(=O)Nc1cccc(C2=NOC3(C2)C[C@H](C(N)=O)N(C(=O)COc2ccc(Cl)cc2)C3)c1 (some centres undefined)	i	x	-1	i
CCSc1nc2sc3c(c2c(=O)n1-c1ccccc1)CCN(C)C3	i	1	-3	i
Cc1cc(C)c(S(=O)(=O)Nc2ccc3c4c(cccc24)CC3)c(C)c1	i	58*	-6	i
O=C(NCCOc1nc(N2CCCCC2)nc(N2CCOCC2)n1)Nc1ccccc1	i	x	0	i
CCCCn1c(SCC(=O)N2c3ccccc3CCc3ccccc32)nc2c1c(=O)n(C)c(=O)n2C	i	11	-2	i
Cc1c(Nc2cc(Cl)c3nonc3c2[N+](=O)[O-])c(=O)n(-c2ccccc2)n1C	x	102*	-5	x
CCC1CCCCN1CCCNC(=O)c1ccc2c(=O)n(CCOC)c(=O)[nH]c2c1 (centres undefined)	i	x	-2	i
Oc1ccc2ccccc2c1N=Nc1ccc(F)cc1	i	58*	-4	i
SMILES	CHT block	TAG inh	MIN6 prolif	CHT allo act
O=C1C=C(c2cccc(CO)c2)C[C@@H](c2ccc(Cl)cc2)C1	x	11	-2	x
Nc1nn(-c2ccccc2Cl)cc1-c1nn[nH]n1	i	-6	1	i
O=C(CCl)N(c1ccccc1)c1c[nH]c2ccccc12	i	79*	-4	i
Cc1ccc(N2C(=S)NC3c4cc(Cl)ccc4OC2(C)C3C(=O)N(C)C)cc1 (centres undefined)	i	6	10*	i
Cc1ccccc1NC(=O)NC1(C(=O)NCc2ccco2)CCCCC1	i	x	0	i
Cc1ccc(Cn2c(=N)c(C(=O)NC3CCCCC3)cc3c(=O)n4ccccc4nc32)cc1	i	x	-8	i
O=CC(=Cc1ccccc1)c1ccccc1	x	10	x	x
COc1ccccc1NC(=S)N=Nc1c(O)[nH]c2ccc(Br)cc12	i	50*	-6	i
CCN(CC)S(=O)(=O)c1ccc(NC(=O)c2ccc(Sc3nncn3C)c([N+](=O)[O-])c2)cc1	i	3	0	i
CCOC(=O)c1ccc(NC(=O)Cn2ncc(Cl)c(Cl)c2=O)cc1	i	55*	-6	i
